Bioassay records deposited in PubChem by Center for Chemical Genomics, University of Michigan.
Dicer inh: inhibitors of human Dicer processing of pre-microRNA | Q9UPY3 | cat-ELCCA pre-miR-21 Dicer processing, chemiluminescence; hits give high values | z-score at 25 µM | 6% of 47,000 active | AID 1347074; in the data active means z-score above about 3, passing the limit was not always enough;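 further: plate controls were vehicle for no effect and no enzyme for full effect; higher signal means more uncleaved substrate so more Dicer inhibition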
Active calls of the source: *; ! = a repeat was not active. The full list was thinned out, with hits kept by preference.

SMILES	Dicer inh
O=S(=O)(/N=C(\NNC(=S)Nc1cc(Cl)ccc1Cl)N1CCCC1)c1ccccc1	2.1
Clc1ccc(CSc2ncc(-c3ccc(Cl)cc3)[nH]2)cc1	0.75
Cc1[nH]c2ccccc2c1C(=O)CSc1nnc(C)n1-c1ccccc1	2.8
Clc1ccc(-c2cn3cc(Cc4ccccc4)sc3n2)cc1	2.4
O=c1[nH]c(CN2CCCCC2)nc2c1oc1ccccc12	-0.24
Cc1ccc(/C(O)=C2/C(=O)C(=O)N(CCCN3CCOCC3)C23C(=O)N(C)c2ccccc23)cc1F (stereo not given)	-3.9
Cc1ccc2ncc(NC(=O)c3ccc(F)cc3)c(=O)n2c1	-0.07
CCCCCOc1ccc(C2C(C(=O)OCC)=C(C)N=C3SC(C)C(=O)N32)cc1 (stereo not given)	-0.16
O=C(Nc1cccc(NC(=O)c2c(F)cccc2F)n1)c1c(F)cccc1F	-0.22
CN(C)C(=O)C12CCC(C)(C(=O)C1)C2(C)C (stereo not given)	3.1*
O=C(c1ccco1)c1cn(CCOc2ccccc2Cl)c2ccccc12	-0.03
CCCCN1Cc2c(n(CC(N)=O)c3cc(-c4ccccc4)nn3c2=O)C1=O	-0.98
CCOC(=O)c1cc(C(C)(C)C)n(-c2ccc(N3CCOCC3)cc2)c1C	1.2
CCOC(=O)c1ccc(N)c(N)c1	3.4*
C=CCOC(=O)c1sc(N2C(=O)c3oc4ccccc4c(=O)c3C2c2cccs2)nc1C (stereo not given)	-0.85
CN(C)S(=O)(=O)N1CCc2ccccc2C1	4.9*
CCOCCOC(=O)C(C)Oc1ccc2c(=O)c(-c3ccc(Cl)cc3)coc2c1 (stereo not given)	1.1
Cc1ccc(-n2cccc2)c(NC(=O)c2cccc(C(F)(F)F)c2)c1	-1.4
C=CCN1C(=O)C(O)(CC(=O)c2ccccc2OC)c2ccccc21 (stereo not given)	1.1
CC1(C)Cc2cc3c(cc2C(SCc2ccccc2)=N1)OCCO3	-0.25
C=C1SC(Nc2c(C)cccc2C)=NC1(C)C	-1.2
CN(C)S(=O)(=O)N(C)Cc1ccccc1	0.51
Cc1cccn2cc(-c3ccc(F)cc3)nc12	0.34
Cc1ccc(/C(O)=C2/C(=O)C(=O)N(CC3CCCO3)C23C(=O)N(C)c2ccccc23)cc1F (stereo not given)	-0.5
O=C1CC(C(=O)Nc2ccc(F)cc2)SC(=Nc2ccccc2)N1 (stereo not given)	1.8
SMILES	Dicer inh
Cc1nc2nc(C(F)(F)F)[nH]n2c(=O)c1CCC(C)C	-2.4
CCC(C)OC(=O)C(C)Oc1ccc2c(=O)c(Oc3ccccc3Cl)coc2c1 (stereo not given)	-0.01
O=C(Nc1ccc(Cl)cc1)c1cncc(C#Cc2ccccc2)c1	2
Oc1ccccc1-c1nc(-c2ccccc2)no1	0.04
COC(=O)c1ccc(C(=O)Nc2c(C(N)=O)oc3ccccc23)cc1	3.6*
Cc1nn(C(=O)c2ccc(Cl)cc2)c(C)c1Sc1nnnn1-c1ccccc1	-1.9
COc1ccc(C2SCCN2S(=O)(=O)c2ccc(Br)cc2)cc1 (stereo not given)	3.7*
COc1ccc(CNCC2(O)CCOC(C)(C)C2)cc1 (stereo not given)	3.6*
O=C1SC(Nc2ccc(Br)cc2)C(=O)N1c1ccccc1 (stereo not given)	0.16
CC(C#N)(Nc1ccccc1)c1ccncc1 (stereo not given)	3.4*
Cc1nnc(NC(=O)CSc2nnc3c(n2)[nH]c2ccccc23)s1	1.6
N#C/C(=C\O)c1nc2ccccc2s1	-0.59
COc1ccccc1N1C(=O)CC(N2CCN(c3ccc(F)cc3)CC2)C1=O (stereo not given)	0.32
NC(N)=N/N=C/c1ccc(Cl)cc1Cl	4.5*!
CC1=C(C#N)C(c2cccc(F)c2)C2=C(CCCC2=O)N1 (stereo not given)	4.7*
Cc1ccc2ccc(C(Nc3ccccn3)c3ccc(F)cc3)c(O)c2n1 (stereo not given)	5.6
COc1ccc(C2c3c(oc4cc(C)c(C)cc4c3=O)C(=O)N2c2ccccn2)cc1 (stereo not given)	-0.09
COc1ccc(-n2cnc3ccccc3c2=O)cc1	0.4
CCN(CC)C(=S)Oc1c(C)c(C)nc(=S)n1CCCOC	9.4*
Cc1nnc(N2C(=O)C(=O)/C(=C(/O)c3ccccc3)C2c2ccccc2)s1 (stereo not given)	1.5
COc1ccc(C2Nc3ccc(C)cc3-c3cc(C)nn32)cc1O (stereo not given)	1.7
NS(=O)(=O)c1cc([N+](=O)[O-])c(Sc2ccc(Cl)cc2)s1	-8.4
O=C1CCC(=O)N1CC(=O)N1c2ccccc2Sc2ccccc21	-0.22
c1ccc2[nH]c(CSCSCc3nc4ccccc4[nH]3)nc2c1	-0.12
C=CCOC(=O)C1=C(C)NC2=C(C(=O)CC(c3ccccc3)C2)C1c1ccc(O)cc1 (stereo not given)	2.4
SMILES	Dicer inh
Clc1ccccc1CSc1nnc2sc3ccccc3n12	-1.7
COC(=O)C1=C(C)NC2=C(C(=O)CC(C)(C)C2)C1c1ccccn1 (stereo not given)	0.16
CSc1sc(C(=O)Nc2cccc(C(F)(F)F)c2)cc1C#N	0.02
C#CCN1C(=O)C(O)(CC(=O)c2c(C)cc(C)cc2C)c2ccccc21 (stereo not given)	4.3*
COc1c(Cl)cc(Cl)c(OC)c1C(=O)NC(=O)Nc1c(C)cc(Br)cc1C	-1.9
O=C(Nc1cccc(C(F)(F)F)c1)Nc1nnc(C2CC2)s1	0.06
O=C(NC1CCCC1)c1cc2n(n1)C(C(F)(F)F)CC(c1ccc(Br)cc1)N2 (stereo not given)	4.4*
COc1ccc(OCc2nnc3n2N=C(c2ccc(OC)cc2)CS3)cc1	5.2*
COc1cccc(C2CC(c3ccccc3)=NN2C(=O)CCCC(=O)O)c1OC (stereo not given)	0.83
Cn1nc(C(F)(F)F)c2cc(-c3nc(-c4cc(C(F)(F)F)cc(C(F)(F)F)c4)no3)sc21	-0.45
O=C(Nc1ccccc1)N1CCSCC1	1.6
ONC(=Nc1ccccc1F)c1cccnc1	-0.61
CCOC(=O)c1c(C)oc2ccc(NS(=O)(=O)c3cccc4cccnc34)cc12	-1.6
COc1cccc(NC(=O)Nc2ccc(C(F)(F)F)cn2)c1	-1.7
Cc1ccc(OCC2CN(Cc3ccccc3)C(=O)O2)cc1 (stereo not given)	0.12
COC(=O)c1sc(N2CCCCC2)c(C#N)c1N	29*
COc1cc(NC(=O)N2c3ccccc3Sc3ccccc32)c(C(=O)O)cc1OC	2.8
CCCCOC(=O)n1c(=O)oc2cc(S(=O)(=O)Nc3ccc(C)cc3)ccc21	3.3*
Clc1ccc2nc(-c3ccco3)cc(-c3ccccc3)c2c1	-0.16
S=C(NN=C1CCCC1)NC1CC2CCC1C2 (stereo not given)	-0.5
Nc1nc(-c2ccc(Cl)cc2)c(-c2ccccc2)s1	0.25
C=C1SC(Nc2ccccc2OC)=NC12CCCCC2	-1.3
COc1cc2nc(-c3ccc(C)cc3)oc(=O)c2cc1OC	-1.4
O=C(c1cc2n(n1)C(C(F)(F)F)CC(c1ccc(Cl)cc1)N2)N1CCCC1 (stereo not given)	1.7
Clc1ccc(-c2noc(Cc3ccccc3)n2)cc1	-5.2
SMILES	Dicer inh
COC(=O)c1c(N)oc2c(-c3ccc(C)cc3)c3c(C(=O)OC)c(N)oc3cc12	3.8*
O=C(O)c1cnn2c1NC(c1ccccc1)CC2C(F)(F)F (stereo not given)	3.1*
Cn1c(=O)c2c(nc(Cl)n2CC(O)CO)n(C)c1=O (stereo not given)	0.66
CC(=O)Nc1ccc2nc(-c3ccc(-c4nc5ccc(NC(C)=O)cc5[nH]4)cc3)[nH]c2c1	-1
Cn1c(=O)c2c(ncn2CC(=O)NCc2ccc3c(c2)OCO3)n(C)c1=O	6.6*
Cc1onc(-c2ccccc2Cl)c1C(=O)N1CCOC(c2ccccc2)C1C (stereo not given)	-0.25
COc1ccc(C2Nn3c(nnc3-c3ccccc3)SC2C(=O)NCC2CCCO2)cc1Cl (stereo not given)	6.6*
